This is an account of results in ChEMBL document CHEMBL1961873, “Compounds: GSK PKIS; Assays: Nanosyn kinase panel” (2012).

Assay [1] addresses Protein kinase C gamma type (Homo sapiens) (UniProt P05129). The settings on record: at 1 µM.
Assay [2] has as its target T1, Protein kinase C iota type (Homo sapiens) (UniProt P41743).
T1 sequence (whole entry): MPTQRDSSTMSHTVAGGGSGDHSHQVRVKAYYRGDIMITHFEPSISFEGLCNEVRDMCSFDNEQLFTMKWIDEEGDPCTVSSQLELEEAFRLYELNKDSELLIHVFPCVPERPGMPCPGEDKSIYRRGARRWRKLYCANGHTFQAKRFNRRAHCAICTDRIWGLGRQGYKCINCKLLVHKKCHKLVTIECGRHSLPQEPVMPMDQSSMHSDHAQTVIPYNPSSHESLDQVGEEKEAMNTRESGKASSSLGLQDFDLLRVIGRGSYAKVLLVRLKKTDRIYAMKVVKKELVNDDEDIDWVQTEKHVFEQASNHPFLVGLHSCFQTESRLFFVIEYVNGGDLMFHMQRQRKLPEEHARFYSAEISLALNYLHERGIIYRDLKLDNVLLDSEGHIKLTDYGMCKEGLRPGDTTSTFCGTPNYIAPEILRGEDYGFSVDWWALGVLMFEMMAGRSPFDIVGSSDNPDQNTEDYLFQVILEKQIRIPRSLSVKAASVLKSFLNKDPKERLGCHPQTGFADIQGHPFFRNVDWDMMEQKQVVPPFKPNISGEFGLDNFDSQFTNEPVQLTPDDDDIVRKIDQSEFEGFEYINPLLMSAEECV
The settings on record: at 0.1 µM.

The target in assay [3] is T1, Protein kinase C iota type (Homo sapiens). The settings on record: at 1 µM.
Assay [4] has as its target Protein kinase C theta type (Homo sapiens) (UniProt Q04759). The following applies: at 0.1 µM.
Assay [5] has the same target. The following applies: at 1 µM.
In assay [6] the target is Protein kinase C beta type (Homo sapiens) (UniProt P05771). The settings on record: at 0.1 µM.
Chain of Protein kinase C beta type (Homo sapiens) (P05771 2-671 limits assumed): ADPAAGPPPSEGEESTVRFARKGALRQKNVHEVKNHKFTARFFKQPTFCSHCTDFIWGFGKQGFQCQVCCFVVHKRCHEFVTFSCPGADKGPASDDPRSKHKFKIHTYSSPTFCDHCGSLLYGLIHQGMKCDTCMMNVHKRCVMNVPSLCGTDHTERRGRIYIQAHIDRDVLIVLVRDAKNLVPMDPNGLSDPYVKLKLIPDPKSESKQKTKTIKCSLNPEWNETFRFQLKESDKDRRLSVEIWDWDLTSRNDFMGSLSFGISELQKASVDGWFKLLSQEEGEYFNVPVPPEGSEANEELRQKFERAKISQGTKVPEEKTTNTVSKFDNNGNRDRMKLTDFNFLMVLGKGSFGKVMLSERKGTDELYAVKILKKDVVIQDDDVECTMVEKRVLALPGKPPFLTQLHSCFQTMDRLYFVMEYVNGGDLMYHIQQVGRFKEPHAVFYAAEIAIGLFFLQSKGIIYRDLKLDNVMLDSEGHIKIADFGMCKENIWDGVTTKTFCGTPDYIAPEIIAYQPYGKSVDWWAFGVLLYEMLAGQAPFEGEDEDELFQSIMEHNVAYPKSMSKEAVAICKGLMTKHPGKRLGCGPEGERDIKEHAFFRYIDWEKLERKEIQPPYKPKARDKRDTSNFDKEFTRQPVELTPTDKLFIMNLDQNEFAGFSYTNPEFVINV
Assay [7] has the same target. The settings on record: at 1 µM.
Assay [8] has as its target T2, Serine/threonine-protein kinase D1 (Homo sapiens) (UniProt Q15139).
T2 sequence (whole entry): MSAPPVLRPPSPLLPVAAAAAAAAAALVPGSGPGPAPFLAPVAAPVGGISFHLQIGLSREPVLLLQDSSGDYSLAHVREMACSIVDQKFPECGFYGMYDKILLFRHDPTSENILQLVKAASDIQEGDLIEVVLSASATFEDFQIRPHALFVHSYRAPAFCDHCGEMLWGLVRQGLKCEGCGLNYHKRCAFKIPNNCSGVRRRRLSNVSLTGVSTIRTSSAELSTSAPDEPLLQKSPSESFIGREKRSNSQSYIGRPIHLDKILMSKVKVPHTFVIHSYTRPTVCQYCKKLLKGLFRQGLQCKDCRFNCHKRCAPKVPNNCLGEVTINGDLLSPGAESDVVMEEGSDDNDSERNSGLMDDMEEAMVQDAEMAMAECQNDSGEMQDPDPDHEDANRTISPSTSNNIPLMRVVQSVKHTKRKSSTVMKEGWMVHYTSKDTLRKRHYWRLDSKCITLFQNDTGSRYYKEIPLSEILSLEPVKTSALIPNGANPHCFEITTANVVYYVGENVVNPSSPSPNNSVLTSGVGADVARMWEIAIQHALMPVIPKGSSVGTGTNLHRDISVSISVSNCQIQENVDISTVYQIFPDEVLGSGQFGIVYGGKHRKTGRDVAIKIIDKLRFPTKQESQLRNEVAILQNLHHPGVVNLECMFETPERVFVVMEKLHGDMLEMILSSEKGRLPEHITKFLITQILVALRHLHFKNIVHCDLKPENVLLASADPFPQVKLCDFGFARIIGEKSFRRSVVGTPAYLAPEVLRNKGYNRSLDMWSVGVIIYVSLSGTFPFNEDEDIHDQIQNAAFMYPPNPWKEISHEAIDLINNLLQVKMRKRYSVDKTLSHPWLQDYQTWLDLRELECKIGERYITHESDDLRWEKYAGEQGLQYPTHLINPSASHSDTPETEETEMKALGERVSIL
The following applies: at 0.1 µM.

In assay [9] the target is T2, Serine/threonine-protein kinase D1 (Homo sapiens). The settings on record: at 1 µM.
Assay [10] addresses T3, Serine/threonine-protein kinase D2 (Homo sapiens) (UniProt Q9BZL6).
T3 sequence (whole entry): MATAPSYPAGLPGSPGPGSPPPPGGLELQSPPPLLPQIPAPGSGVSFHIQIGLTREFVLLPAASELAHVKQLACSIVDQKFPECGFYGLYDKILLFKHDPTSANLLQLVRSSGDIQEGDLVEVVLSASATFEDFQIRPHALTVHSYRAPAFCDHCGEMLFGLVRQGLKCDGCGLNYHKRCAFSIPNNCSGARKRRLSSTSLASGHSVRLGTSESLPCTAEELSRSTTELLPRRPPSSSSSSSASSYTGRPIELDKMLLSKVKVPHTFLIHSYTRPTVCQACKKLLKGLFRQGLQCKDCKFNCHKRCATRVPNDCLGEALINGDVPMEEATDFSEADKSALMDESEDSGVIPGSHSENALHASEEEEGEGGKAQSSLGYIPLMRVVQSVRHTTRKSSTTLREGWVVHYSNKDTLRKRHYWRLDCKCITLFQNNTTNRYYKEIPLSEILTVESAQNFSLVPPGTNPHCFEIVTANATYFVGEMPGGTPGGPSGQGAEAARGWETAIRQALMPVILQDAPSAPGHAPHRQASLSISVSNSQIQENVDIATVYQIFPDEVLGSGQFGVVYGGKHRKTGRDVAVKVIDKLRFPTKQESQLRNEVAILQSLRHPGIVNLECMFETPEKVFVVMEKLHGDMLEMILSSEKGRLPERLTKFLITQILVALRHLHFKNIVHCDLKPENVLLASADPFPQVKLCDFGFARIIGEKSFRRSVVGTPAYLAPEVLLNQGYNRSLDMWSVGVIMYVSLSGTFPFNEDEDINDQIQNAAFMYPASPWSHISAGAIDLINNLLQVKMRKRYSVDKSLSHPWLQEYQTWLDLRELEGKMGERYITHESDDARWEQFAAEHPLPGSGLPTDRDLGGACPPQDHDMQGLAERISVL
The following applies: at 0.1 µM.

Assay [11] has as its target T3, Serine/threonine-protein kinase D2 (Homo sapiens). The following applies: at 1 µM.
The target in assay [12] is T4, Serine/threonine-protein kinase D3 (Homo sapiens) (UniProt O94806).
T4 sequence (whole entry): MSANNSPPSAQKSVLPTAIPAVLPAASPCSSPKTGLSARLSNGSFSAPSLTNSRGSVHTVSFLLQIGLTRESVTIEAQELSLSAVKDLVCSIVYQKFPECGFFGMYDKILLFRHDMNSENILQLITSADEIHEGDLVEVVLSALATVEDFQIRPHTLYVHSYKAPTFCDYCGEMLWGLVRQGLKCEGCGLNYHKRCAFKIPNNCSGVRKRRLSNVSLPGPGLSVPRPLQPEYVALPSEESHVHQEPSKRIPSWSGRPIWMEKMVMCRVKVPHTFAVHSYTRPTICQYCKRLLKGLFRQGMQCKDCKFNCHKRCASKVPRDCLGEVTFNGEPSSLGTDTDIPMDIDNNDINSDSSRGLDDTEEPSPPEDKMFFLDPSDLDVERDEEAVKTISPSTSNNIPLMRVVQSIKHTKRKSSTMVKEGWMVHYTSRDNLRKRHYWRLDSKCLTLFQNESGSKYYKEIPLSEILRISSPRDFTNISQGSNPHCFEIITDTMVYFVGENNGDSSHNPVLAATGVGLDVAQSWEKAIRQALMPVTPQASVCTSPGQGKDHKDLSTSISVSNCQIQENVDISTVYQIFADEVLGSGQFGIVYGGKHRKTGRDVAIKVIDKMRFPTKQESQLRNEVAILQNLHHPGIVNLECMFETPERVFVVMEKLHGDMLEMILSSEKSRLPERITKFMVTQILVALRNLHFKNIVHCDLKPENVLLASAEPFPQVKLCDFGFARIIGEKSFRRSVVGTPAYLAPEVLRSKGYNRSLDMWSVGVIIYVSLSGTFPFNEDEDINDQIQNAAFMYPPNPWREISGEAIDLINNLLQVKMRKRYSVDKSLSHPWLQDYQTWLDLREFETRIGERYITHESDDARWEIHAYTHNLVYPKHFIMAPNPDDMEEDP
The following applies: at 0.1 µM.

In assay [13] the target is T4, Serine/threonine-protein kinase D3 (Homo sapiens). The following applies: at 1 µM.
The target of assay [14] is T5, cGMP-dependent protein kinase 1 (Homo sapiens) (UniProt Q13976).
T5 sequence (whole entry): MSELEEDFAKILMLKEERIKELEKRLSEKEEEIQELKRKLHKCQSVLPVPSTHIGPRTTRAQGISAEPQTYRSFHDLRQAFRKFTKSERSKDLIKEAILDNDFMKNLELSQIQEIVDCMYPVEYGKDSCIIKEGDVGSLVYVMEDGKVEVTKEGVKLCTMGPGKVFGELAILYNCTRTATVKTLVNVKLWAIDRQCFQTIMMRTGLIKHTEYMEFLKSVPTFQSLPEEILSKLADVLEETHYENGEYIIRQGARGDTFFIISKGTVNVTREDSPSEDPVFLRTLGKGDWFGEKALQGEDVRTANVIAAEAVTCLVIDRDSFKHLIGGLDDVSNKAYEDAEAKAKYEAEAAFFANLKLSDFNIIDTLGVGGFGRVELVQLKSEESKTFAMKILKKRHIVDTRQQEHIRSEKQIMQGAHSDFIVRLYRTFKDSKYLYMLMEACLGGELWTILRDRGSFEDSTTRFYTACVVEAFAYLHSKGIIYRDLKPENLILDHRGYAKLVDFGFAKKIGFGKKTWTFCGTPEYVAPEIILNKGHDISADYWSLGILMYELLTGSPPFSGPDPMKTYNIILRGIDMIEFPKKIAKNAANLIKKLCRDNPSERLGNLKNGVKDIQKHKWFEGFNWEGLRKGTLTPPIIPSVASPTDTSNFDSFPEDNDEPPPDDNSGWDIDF
The following applies: at 0.1 µM.

Assay [15] concerns the target T5, cGMP-dependent protein kinase 1 (Homo sapiens). The settings on record: at 1 µM.
Assay [16] addresses T6, cGMP-dependent protein kinase 2 (Homo sapiens) (UniProt Q13237).
T6 sequence (whole entry): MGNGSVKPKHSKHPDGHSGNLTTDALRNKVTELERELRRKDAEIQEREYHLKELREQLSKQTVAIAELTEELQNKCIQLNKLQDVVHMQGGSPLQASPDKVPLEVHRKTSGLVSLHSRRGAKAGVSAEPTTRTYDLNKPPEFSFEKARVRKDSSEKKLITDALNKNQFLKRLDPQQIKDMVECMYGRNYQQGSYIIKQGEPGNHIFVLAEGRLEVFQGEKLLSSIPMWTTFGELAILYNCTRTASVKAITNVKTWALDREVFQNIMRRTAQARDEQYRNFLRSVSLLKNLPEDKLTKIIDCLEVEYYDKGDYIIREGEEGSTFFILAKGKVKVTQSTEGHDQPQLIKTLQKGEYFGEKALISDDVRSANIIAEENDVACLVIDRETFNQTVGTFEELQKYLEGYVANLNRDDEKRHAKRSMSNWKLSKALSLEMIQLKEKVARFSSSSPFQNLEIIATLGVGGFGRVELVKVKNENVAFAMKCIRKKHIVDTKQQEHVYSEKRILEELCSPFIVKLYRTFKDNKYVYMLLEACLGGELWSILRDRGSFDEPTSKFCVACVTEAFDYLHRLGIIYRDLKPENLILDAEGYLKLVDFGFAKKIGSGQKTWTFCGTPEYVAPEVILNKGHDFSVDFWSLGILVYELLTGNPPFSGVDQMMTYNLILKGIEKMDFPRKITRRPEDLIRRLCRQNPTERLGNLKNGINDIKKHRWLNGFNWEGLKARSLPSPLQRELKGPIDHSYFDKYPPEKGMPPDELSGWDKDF
The following applies: at 0.1 µM.

In assay [17] the target is T6, cGMP-dependent protein kinase 2 (Homo sapiens). The settings on record: at 1 µM.
The target of assay [18] is T7, cAMP-dependent protein kinase catalytic subunit PRKX (Homo sapiens) (UniProt P51817).
T7 sequence (whole entry): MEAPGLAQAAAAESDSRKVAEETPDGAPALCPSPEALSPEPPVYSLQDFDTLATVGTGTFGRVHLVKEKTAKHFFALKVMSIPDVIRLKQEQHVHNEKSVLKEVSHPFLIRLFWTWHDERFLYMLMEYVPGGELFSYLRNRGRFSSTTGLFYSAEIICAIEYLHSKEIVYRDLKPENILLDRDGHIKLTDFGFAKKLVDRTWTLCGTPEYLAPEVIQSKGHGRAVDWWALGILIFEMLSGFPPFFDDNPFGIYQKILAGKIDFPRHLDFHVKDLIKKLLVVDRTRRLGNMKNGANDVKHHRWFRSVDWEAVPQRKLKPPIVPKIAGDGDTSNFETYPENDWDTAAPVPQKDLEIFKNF
The following applies: at 0.1 µM.

Assay [19] deals with T7, cAMP-dependent protein kinase catalytic subunit PRKX (Homo sapiens). The following applies: at 1 µM.
The target of assay [20] is Rho-associated protein kinase 1 (Homo sapiens) (UniProt Q13464). The settings on record: at 0.1 µM.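 Further: values are mean percent inhibition of ROCK1.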
Chain of Rho-associated protein kinase 1 (Homo sapiens) (Q13464 2-1354 limits assumed): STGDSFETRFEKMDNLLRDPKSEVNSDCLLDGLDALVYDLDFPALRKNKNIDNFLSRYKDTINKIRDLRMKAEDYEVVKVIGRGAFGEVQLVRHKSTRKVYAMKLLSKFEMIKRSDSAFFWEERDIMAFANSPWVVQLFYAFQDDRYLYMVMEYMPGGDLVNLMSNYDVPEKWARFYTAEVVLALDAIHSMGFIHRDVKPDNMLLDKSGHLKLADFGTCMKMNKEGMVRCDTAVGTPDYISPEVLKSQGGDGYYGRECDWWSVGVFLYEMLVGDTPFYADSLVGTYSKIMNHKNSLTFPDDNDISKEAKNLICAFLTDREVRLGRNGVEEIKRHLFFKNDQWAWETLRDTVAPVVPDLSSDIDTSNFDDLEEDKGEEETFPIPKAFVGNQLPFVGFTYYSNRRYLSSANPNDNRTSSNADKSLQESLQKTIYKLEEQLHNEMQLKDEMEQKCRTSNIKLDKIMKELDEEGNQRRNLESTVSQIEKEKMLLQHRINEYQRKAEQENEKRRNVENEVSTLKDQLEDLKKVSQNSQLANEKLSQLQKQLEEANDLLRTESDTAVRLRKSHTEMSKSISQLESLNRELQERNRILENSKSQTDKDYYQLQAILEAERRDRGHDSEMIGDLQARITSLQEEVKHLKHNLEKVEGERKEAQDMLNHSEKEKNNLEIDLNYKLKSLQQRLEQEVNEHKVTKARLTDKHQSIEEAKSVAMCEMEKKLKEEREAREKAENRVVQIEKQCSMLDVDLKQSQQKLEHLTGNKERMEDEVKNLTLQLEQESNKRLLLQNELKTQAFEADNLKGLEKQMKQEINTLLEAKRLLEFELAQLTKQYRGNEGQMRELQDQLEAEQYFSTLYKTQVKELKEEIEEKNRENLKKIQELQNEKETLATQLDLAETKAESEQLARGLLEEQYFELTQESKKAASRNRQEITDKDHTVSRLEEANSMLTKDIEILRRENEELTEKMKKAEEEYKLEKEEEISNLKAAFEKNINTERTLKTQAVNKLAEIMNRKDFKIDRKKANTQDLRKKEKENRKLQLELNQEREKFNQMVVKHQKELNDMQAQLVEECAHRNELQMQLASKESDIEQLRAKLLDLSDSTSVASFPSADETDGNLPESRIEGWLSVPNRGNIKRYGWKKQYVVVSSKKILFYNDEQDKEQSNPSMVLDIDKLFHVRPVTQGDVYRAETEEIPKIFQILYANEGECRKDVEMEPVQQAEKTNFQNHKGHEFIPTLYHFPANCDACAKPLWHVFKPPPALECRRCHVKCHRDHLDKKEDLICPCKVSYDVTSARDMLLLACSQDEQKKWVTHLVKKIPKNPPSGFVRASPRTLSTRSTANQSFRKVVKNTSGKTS

Chain of Protein kinase C theta type (Homo sapiens) (Q04759 whole entry, looked up): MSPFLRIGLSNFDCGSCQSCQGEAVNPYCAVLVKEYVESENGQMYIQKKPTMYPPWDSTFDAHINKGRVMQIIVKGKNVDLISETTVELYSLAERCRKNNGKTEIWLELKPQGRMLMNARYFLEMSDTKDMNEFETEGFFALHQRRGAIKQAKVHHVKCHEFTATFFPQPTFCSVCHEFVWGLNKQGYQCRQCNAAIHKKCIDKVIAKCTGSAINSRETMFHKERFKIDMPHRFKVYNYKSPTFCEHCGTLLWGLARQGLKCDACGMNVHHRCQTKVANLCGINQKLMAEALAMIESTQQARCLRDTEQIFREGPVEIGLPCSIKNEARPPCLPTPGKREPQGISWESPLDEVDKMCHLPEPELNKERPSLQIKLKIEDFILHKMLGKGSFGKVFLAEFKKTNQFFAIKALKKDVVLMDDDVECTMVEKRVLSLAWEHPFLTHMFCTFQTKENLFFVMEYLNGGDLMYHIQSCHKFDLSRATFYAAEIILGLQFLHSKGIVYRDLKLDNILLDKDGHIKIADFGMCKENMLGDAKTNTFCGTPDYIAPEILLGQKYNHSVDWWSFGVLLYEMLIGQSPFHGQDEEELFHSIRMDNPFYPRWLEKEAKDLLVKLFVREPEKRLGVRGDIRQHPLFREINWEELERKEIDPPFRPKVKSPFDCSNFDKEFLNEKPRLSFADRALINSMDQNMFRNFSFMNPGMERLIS

As usually defined, the inhibition is the drop in the measured response relative to a control, in per cent. For the compound `Fc1ccc(-c2ncn(C3CCNCC3)c2-c2ccnc(Oc3ccc(Oc4ccccc4)cc3)n2)cc1`, the inhibition was 4.82% in assay [1]; 1.22% in [2]; 2.19% in assay [3]; 1.9% in assay [4]; 3.54% in assay [5]; 2.63% in [6]. In addition, the inhibition in [7] came out at 12.4%; in assay [8], 5.08%; in assay [9], 8.65%; in assay [10] it was 4.63%; in assay [11] it was 5.64%; in assay [12], 5.21%. The inhibition in assay [13] was 7.01%; in assay [14] it was 4.81%; in assay [15], 7.25%; in [16], 3.21%; in assay [17] it was 4.62%; in assay [18] it was 2.43%. Also, the inhibition was 3.21% in assay [19] and 2.39% in assay [20].

Regarding `NS(=O)(=O)c1ccc(N/N=C2\C(=O)Nc3ccc(-c4cnco4)cc32)cc1`, the inhibition in [1] is 4.1%; in [2], 1%; in assay [3], 0.97%; in assay [4] it was 1.05%; in [5], 2.96%; in assay [6] it was 0.38%. The inhibition in assay [7] was 1.12%; in assay [8], -1.79%; in [9] it was 12.6%; in [10], -0.15%; in assay [11] it was 9.15%; in assay [12], -1.69%. Besides, the inhibition was determined as 7.39% in assay [13]; 2.42% in assay [14]; 4.22% in [15]; 1.06% in assay [16]; 12.7% in [17]; 1.53% in assay [18]. Besides, the figures for the inhibition in assay [19] and in assay [20] were 1.83% and 6.06%, respectively.
